The source made the active and inactive calls. Rule for the calls: active = hit-call score of the fitted dose curve at least 0.9, where 1 is the maximum; inactive = score below 0.9.
Assay: ATG_BRE_CIS: Attagene CIS-FACTORIAL HepG2 Assay for human Bone Morphogenetic Protein (BMP) Response Element (BRE) (AID 2282933)
Conditions: HepG2 BMP response element reporter, Attagene transcription factor profiling; actives raise or lower the signal
Procedure: ATG_CIS is a cell-based, multiplexed-readout assay that uses HepG2, a human liver cell line, with measurements taken at 24 hours after chemical dosing in a 24-well plate.ATG_BRE_CIS is one of 52 assay component(s) measured or calculated from the ATG_CIS assay. It is designed to make measurements of mRNA induction, a form of inducible reporter, as detected with fluorescence intensity signals by Reverse transcription polymerase chain reaction (RT-PCR) and Capillary electrophoresis technology.Data from the assay component ATG_BRE_CIS was analyzed into 1 assay endpoint. This assay endpoint, ATG_BRE_CIS, was analyzed with bidirectional fitting relative to DMSO as the negative control and baseline of activity. Using a type of inducible reporter, measures of mRNA for gain or loss-of-signal activity can be used to understand the reporter gene at the transcription factor-level as they relate to the gene SMAD1. Furthermore, this assay endpoint can be referred to as a primary readout, because this assay has produced multiple assay endpoints where this one serves a reporter gene function. To generalize the intended target to other relatable targets, this assay endpoint is annotated to the dna binding intended target family, where the subfamily is Smad protein.
Human liver HepG2 cells are transiently transfected with multiple reporter transcription units (MRTUs) in 6-well plates using FuGene 6 reagent (Roche; 3 ml FuGene/1 mg DNA). The MRTU constructs are regulated by a cis-regulating element (promoter). […] A major difference between the CIS and TRANS system is that in CIS activities of endogenous TFs are measured, whereas the TRANS assay evaluates changes in activities of exogenous, chimeric NR-Gal4 proteins. […] At the end of 24 hour incubation, total RNA was isolated using TriZol reagent (Invitrogen). The isolated RNA is then reverse-transcribed using oligo(dT) primer and Mo-MLV reverse transcriptase (Invitrogen) with DNAse I (Ambion) treatment for 30 min. The one-tenth of the produced cDNA was amplified by PCR using Taq DNA polymerase (Invitrogen) and two reporter sequence-specific primers. The PCR products were fluorescently labeled by primer extension with 6-arboxyfluorescein (6-FAM) 5'-labeled reporter sequence-specific primer (2 min at 95 C, 20 s at 68 C and 10 min at 72 C) and these products were digested with 5U of HpaI (New England Biolabs) for 2h at 37 C. The fragments were purified using Qiaquick PCR columns (Qiagen), analyzed on an ABI 3130xL genetic analyzer (Applied Biosystems) with peak positions identified by using a set of X-rhodamine (ROX)-labeled MapMarker1000 molecular weight standards (BioVentures). The raw capillary electrophoresis data was processed using Attagraph software (Attagene).
For Cl/C=C/Cl, the outcome was “inactive”.
With COP(=S)(OC)Oc1ccc(Sc2ccc(OP(=S)(OC)OC)cc2)cc1 the AC50 was 6.58 µM (active).
For O=C(CCl)CCl, the outcome was “inactive”.
For COc1ccc(C=O)cc1OC, the outcome was “inactive”.
For Nc1ccc(-c2ccc(N)c(Cl)c2)cc1Cl, the outcome was “inactive”.
For CCCCP(CCCC)CCCC, the outcome was “inactive”.
With COC(=O)c1sccc1S(=O)(=O)NC(=O)Nc1nc(C)nc(OC)n1 the outcome was “inactive”.
With CCOC(=O)/C=C(C)/C=C/C[C@@H](C)CCCC(C)C the outcome was “inactive”.
With O=C(Nc1ccc2[nH]ccc2c1)c1cc2cc(F)ccc2n1Cc1cccc(F)c1 the outcome was “inactive”.
With ClCc1ccccn1 the outcome was “inactive”.
For O=C(O)C(F)(F)C(F)(F)C(F)(F)C(F)(F)C(F)(F)C(F)(F)C(F)(F)C(F)(F)C(F)(F)C(F)(F)F, the outcome was “inactive”.
With Cc1cc(=O)[nH]o1 the outcome was “inactive”.
In the case of Nc1cccc(Cl)c1, the outcome was “inactive”.
With ClC1=C(Cl)[C@]2(Cl)[C@@H]3[C@@H](Cl)[C@@H](Cl)C[C@@H]3[C@@]1(Cl)C2(Cl)Cl the outcome was “inactive”.
With ClCCBr the outcome was “inactive”.
For CC(C#N)CCC#N (stereo not given), the outcome was “inactive”.
For C[C@]12CC[C@H](O)CC1=CC[C@@H]1[C@@H]2CC[C@]2(C)C(=O)CC[C@@H]12, the outcome was “inactive”.
For CNC(=O)O/N=C/C(C)(C)S(C)=O (stereo not given), the outcome was “inactive”.
With CN(C)N=O the outcome was “inactive”.
For CCOP(OCC)OCC, the outcome was “inactive”.
In the case of BrCCBr, the outcome was “inactive”.
For CCC[CH2][Sn]([Cl])([Cl])[Cl], the outcome was “inactive”.
With c1cc[c]([Hg][c]2ccccc2)cc1 the outcome was “inactive”.
In the case of CCCCCCCCCl, the outcome was “inactive”.
For C=C(C)C(=O)[O][Sn]([CH2]CCC)([CH2]CCC)[CH2]CCC, the outcome was “inactive”.
In the case of OCC(O)CCl (stereo not given), the outcome was “inactive”.
With CCNc1nc(NC(C)(C)C)nc(SC)n1 the outcome was “inactive”.
In the case of O=[N+]([O-])c1c(Cl)c(Cl)cc(Cl)c1Cl, the outcome was “inactive”.
With CC(C)C1CCC(Cc2ccc(Cl)cc2)C1(O)Cn1cncn1 (stereo not given) the AC50 was 11 µM (active).
With Nc1cccc2ccccc12 the outcome was “inactive”.
In the case of CC(C)CCCCCCOC(=O)c1ccccc1C(=O)OCCCCCCC(C)C, the outcome was “inactive”.
For CCN(CC)C(=O)Cl, the outcome was “inactive”.
For CC(C)(OO)c1ccccc1, the outcome was “inactive”.
With O=[N+]([O-])c1ccc(O)c([N+](=O)[O-])c1 the outcome was “inactive”.
In the case of CC(=O)C=C(C)C, the outcome was “inactive”.
For CCN1CCC2(CC1)COc1cc3c(cc12)N(C(=O)c1ccc(-c2ccc(-c4nnc(C)o4)cc2C)cc1)CC3, the outcome was “inactive”.
In the case of N#Cc1ccccn1, the outcome was “inactive”.
With Nc1ncc([N+](=O)[O-])s1 the outcome was “inactive”.
With ClC(Cl)=C(Cl)C(Cl)=C(Cl)Cl the outcome was “inactive”.
For O=C(OC1CCCCC1)c1ccccc1C(=O)OC1CCCCC1, the AC50 was 67.5 µM (active).
